High-throughput results as filed in PubChem.
This excerpt belongs to a sample that is enriched for hits.
Pf Dd2 growth: blocks in vitro growth of P. falciparum Dd2. P. falciparum Dd2 growth, SYBR Green, 72 h. Potency, µM (doses to about 28.9 µM), most hits filed as inhibitors. actives 4.3% (n = 120,000). AID 1347417; active = well fitted inhibition curve with a large enough effect; also: nearly all actives have a fitted effect of over 65% in size
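Infected erythrocytes (Dd2, 0.3% parasitemia, 2.5% hematocrit final) are added to compound in RPMI-1640/Albumax II medium, grown 72 h at 37C in low oxygen, then lysed with saponin/Triton-X containing SYBR Green and read by fluorescence.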
Numbers stand for hits; - = inactive; ! = not confirmed by another sample; [ ] = another dose, or the depositor's remark.

SMILES	Pf Dd2 growth
CCc1cccc(NC(=O)Cn2ccn3nc(-c4ccc(F)cc4)c(CO)c3c2=O)c1	-
COc1ccc(C(=O)NC2CCN(c3cc(-c4ccccc4)[nH]n3)CC2)cc1	-
COc1cccc(N2C(=O)NC(=NC3CCCCC3)C23CCN(Cc2ccc(F)cc2)C3)c1 (centres undefined)	-
Cc1nccn1CCNC(=O)CCC[C@@H]1[C@H]2CCCN3CCC[C@@H](CN1C(=O)c1cccnc1)[C@@H]23	-
N#Cc1ccc(C(=O)N2CCC(Cc3nc(-c4ccccc4)n[nH]3)C2)cc1 (centres undefined)	-
COc1cccc(C(=O)N2CCOc3ccc(CN4CCCCC4)cc3C2)c1	-
COc1ccc(CNC(=O)c2cc3c(-c4ccc(Cl)cc4)nn(C)c3s2)cc1	-
Cc1ccc(CNC(=O)c2c[nH]c3ccc(S(=O)(=O)N4CCOCC4)cc3c2=O)cc1	-
Cc1cccc(CN2C[C@@H]3C(C(=O)Nc4ccccc4)=NO[C@@H]3C2)c1	-
Cc1ccccc1C(=O)NCc1nnc2c(-c3nc(C(C)C)no3)cccn12	-
c1cnc(N2CC[C@H](c3nnc(-c4ccncc4)o3)C2)nc1	-
O=C1NC(=NC2CCCC2)C2(CCCN([S+](=O)([O-])c3cccc(C(F)(F)F)c3)C2)N1c1cccnc1 (centres undefined)	-
O=C(NCC1CCCCC1)C1(CCO)CCN(c2ncccn2)C1 (centres undefined)	-
O=C1NCCCCCCN(C(=O)Cc2ccccc2)[C@H]2CCCC[C@@H]12	-
Cc1nnc(N2CCC(C(=O)NCCc3ccccc3Cl)CC2)c2nn(-c3ccccc3)c(C)c12	11.2µM
Cc1ccc(OCC(=O)N2CCC(c3noc(-c4ccncc4)n3)C2)cc1 (centres undefined)	-[5.79 µM]
Cc1noc([C@@H]2CN(Cc3cccc(F)c3F)C[C@H]2CO)n1	-
Cc1ccc2nc(C3CCN(Cc4ccccc4)CC3)[nH]c(=O)c2c1	-
COCC(=O)N1CCC(O)(c2csc(CN3CCc4ccccc4C3)n2)CC1	-
CC(C)C(=O)N1CCCCCCNC(=O)[C@@H]2C[C@@H](C(=O)N3CCN(c4ccccn4)CC3)C[C@@H]21	-
COc1cccc(N2C(=O)NC(=NC3CCCCC3)C23CCN(C(=O)c2ccccc2F)C3)c1 (centres undefined)	-
O=C(c1ccc(Cl)nc1)N1CCC2(C1)C(=O)N(CCc1ccccc1)c1ccccc12 (centres undefined)	12.6µM!
CC(=O)c1cccc(-n2c(=O)c3c4c(sc3n(Cc3ccccc3Cl)c2=O)CN(C(C)=O)CC4)c1	-
Cc1ccc(C(=O)NC2CCN(c3cc(-c4ccc(F)cc4)[nH]n3)C2)cc1C (centres undefined)	13µM
CCOC(=O)c1cnc2c(C)c(Cl)ccc2c1NCCc1ccccc1	-
SMILES	Pf Dd2 growth
O=C(NCCCN1CCCC1=O)C1CN(S(=O)(=O)c2ccccc2)CC12CCCCC2 (centres undefined)	-
COCCOC1CCN(S(=O)(=O)c2cn(C)cn2)CC1	-
Cc1cccc(C)c1OCc1cc(C(=O)N(C)CCCC2CCCC2)no1	-
COC[C@@H]1OC[C@@]2(C)C3CC[C@@H](O)[C@@H](CC(=O)NCc4cccs4)[C@]3(C)CC[C@H]2O1 (some centres undefined)	-
CC(C)Cc1ccc(S(=O)(=O)N2CCCC(Cn3cnc4cccnc43)C2)cc1 (centres undefined)	-
COCCc1noc(-c2ccccc2OC2CN(C(=O)C(C)C)C2)n1	3.2µM
O=[S+]([O-])(NCC1CN(Cc2ccncc2Cl)CC12CN(c1ccccc1)C2)c1ccccc1 (centres undefined)	-
COc1cccc(N2CC(C(=O)NCc3ccc(C(F)(F)F)cc3)NC2=O)c1 (centres undefined)	-
COc1cc(C(=O)N2CCC(C(=O)O)(n3cccn3)CC2)ccc1F	-
CCOc1ccc(-c2nc3c(c(SCC(=O)Nc4ccccc4C)n2)Cc2ccccc2O3)cc1	-
COc1ccc(Cl)cc1NC(=O)c1nnn(Cc2cccc(C(F)(F)F)c2)c1N	-
COc1ccc2c(c1)nc1n2[C@@H](CNC(C)C)COC1	-
COc1cccc(/C=C/C(=O)Nc2ccc3nc(N4CCN(C)CC4)cc(C)c3c2)c1OC	1.26µM
Cc1ccccc1-n1c(/C=C/c2c(C)[nH]c3ccccc23)nc2ccccc2c1=O	3.16µM
COc1ccccc1N1CCN(C(=O)C2N(C(C)C)C(=O)C23CCCC3)CC1 (centres undefined)	-
O=C(C1CC1)N1CCC(O)(c2csc(CN3CCc4ccccc4C3)n2)CC1	-
Cc1noc(C)c1[S+](=O)([O-])N1CCC2(CC1)COc1ccccc1NC2=O	8.9µM
CCCN(CCC)C(=O)CN1C(=O)NC2(CCC(C)CC2)C1=O (centres undefined)	-
O=C(Nc1ccc(N2CCC(NCC(c3ccncc3)N3CCOCC3)CC2)cc1)C1CCCC1 (centres undefined)	-
Cc1cccc(OCC(=O)N(Cc2ccc(C(C)(C)C)cc2)Cc2ccco2)c1	11µM
COCCNC[C@@H]1C=C(C)[C@H](Cc2nnc(-c3ccc(N(C)C)cc3)o2)C[C@H]1C(C)C	3.5µM
COc1ccc(CC(=O)NCc2ccc3c(c2)CCN3C(=O)c2cccc(C)c2)cc1	-
O=C(Nc1ccccc1F)N1CC(Oc2cccc(-c3nc(-c4ccccc4)no3)c2)C1	-[5.79 µM]
Cc1ccc(-n2ncc(C(=O)NCCc3ccccc3)c2C2CCN(C(=O)OC(C)(C)C)CC2)c(C)c1	10µM
COCCN1CCC2(CCC1=O)CCN(C(=O)CCn1nc(C)cc1C)CC2	-
SMILES	Pf Dd2 growth
O=C(CCCn1ccnc1)N1CCC2(CCC(=O)N(Cc3ccncc3)C2)CC1	-
CN(Cc1ccc(F)cc1)Cc1cncs1	-
CCCCCC(=O)N[C@H]1C[C@@H](Cc2cc(COC(=O)CCCCC)on2)C1(C)C	-
O=C1N(C2CCN(Cc3ccncc3F)CC2)C(c2ccncc2)C12CCCCC2 (centres undefined)	-
CC1CCN(c2nc3c(S(=O)(=O)c4ccccc4)nnn3c3ccsc23)CC1	-
O=C(O)c1ccc2c(c1)N(S(=O)(=O)c1ccccc1F)CC2	-
O=C(c1ccc2c(c1)N(Cc1ccccc1)C(=O)c1ccccc1S2(=O)=O)N1CCN(Cc2ccccc2)CC1	8.9µM
CCOc1ccc(-n2c(-c3ccc(OC)cc3)cc3c2CC(C)(C)CC3=O)cc1	-
CC(C)c1noc(-c2cn(C3CCN(C(=O)c4cccc(OC(F)(F)F)c4)C3)nn2)n1 (centres undefined)	-
Cc1ccc(C(=O)N2C[C@@H](CO)[C@H](c3ccncc3)C2)cc1F	-
CC(C)c1ccc(CN2CCc3ncc(C(=O)Nc4ccccc4)n3CC2)cc1	13µM
COc1ccccc1Cc1nccc(C2(c3ccccc3Cl)CCNCC2)n1	8.91µM
COC[C@@H]1CN(Cc2ccc(F)c(F)c2)C[C@H]1C(=O)NC1CC1	-
COc1ccc([C@H]2C[C@@H](O)[C@@H](O)[C@@H]2NC(=O)c2ccc(C(F)(F)F)cc2)cc1	-
C=CCNC(=O)CCc1c(C)nn(-c2ccc(F)cc2)c1Oc1ccccc1OC	-
CN1C(=O)c2ccccc2Sc2ccc(NC(=O)Nc3ccccc3F)cc21	-
O=S(=O)(Cc1ccccc1)N1CC(c2nnc(-c3ccncc3)o2)C2(CCOCC2)C1 (centres undefined)	-
O=C(Nc1ccc([C@H]2OCC(=O)N(Cc3cccnc3)[C@@H]2CO)cc1)C1CCC1	-
Cc1ccc2nc(-c3ccncc3)c(Nc3ccccc3C)n2c1	-
CCCCCC(=O)Nc1nc2c(s1)C[C@@H]1[C@](C)(CO)[C@H](O)CC[C@@]1(C)[C@@H]2CC(=O)N[C@H](C)c1ccccc1	5.01µM
COC(=O)CCNC(=O)C1CN(S(=O)(=O)c2cccnc2)CC12CCCCC2 (centres undefined)	-
